# Screening data: PubChem BioAssay, The Scripps Research Institute Molecular Screening Center
# A selection: hits, their analogues and other compounds. The true share with any hit is near 1.9%.
# PLC-gamma1 inh – inhibitors of human phospholipase C gamma1 | P19174 | purified PLC-gamma1, fluorogenic substrate, fluorescence | inhibition, % at 12.2 µM | 370,000 tested, 0.84% active | AID 720700; in the data active = inhibition above about 9.5%
# MsrA inhibitor – inhibits bovine methionine sulfoxide reductase A; inhibition, % at 15.5 µM; purified bovine MsrA, absorbance read-out; AID 651718; 360,000 tested, 0.75% active; in the data active = inhibition above about 4.5%;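 also: 0% = vehicle wells with enzyme and 100% = reference inhibitor wells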
# PLC-beta3 inh – inhibitors of human phospholipase C beta3; Q01970; Purified PLC-beta3, fluorogenic substrate, fluorescence; inhibition, % at 12.2 µM; 370,000 tested, 0.18% active; AID 720704; in the data active = inhibition above about 11%;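 also: 0% = median of compound wells on plate and 100% = full blocker control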
# MsrA act – activators of bovine methionine sulfoxide reductase A. purified bovine MsrA, absorbance read-out. activation, % at 10.6 µM. 360,000 tested, 0.3% active. AID 602163; in the data active = activation above about 7.5%;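 also: 0% = vehicle and 100% = reference activator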
# * hit, by the source's call; . = not tested or not shown.
SMILES,PLC-gamma1 inh,MsrA inhibitor,PLC-beta3 inh,MsrA act
CCCCCC(=O)C(=O)c1ccc(O)cc1O,-2,4.6*,-6,-4
O=C1N/C(=N\N=C\c2ccco2)SC1Cc1ccccc1[N+](=O)[O-] (stereo unspecified),-6,4.6*,-9,-5
CCc1ccc(/C=C2/SC(=S)N(CC(=O)Nc3nc4ccccc4s3)C2=O)cc1,-2,0,-4,13*
COC(=O)C1=C(C)N(C)C(=NCc2ccccc2)NC1c1ccccc1 (stereo unspecified),-1,0,1,.
Cc1ccc(/C=N/n2c(C3CCCCC3)n[nH]c2=S)s1,0,1,-3,-5
COc1cccc(C(=O)Oc2ccc(/C=N/Nc3ccc(C(=O)O)cc3)cc2OC)c1,-13,4.6*,-24,-5
O=[N+]([O-])c1ccc2[nH]c(=S)sc2c1,-4,1,-14,9.6*
O=C(CCCc1ccccc1)Nc1cccnc1Cl,3,1,12*,-3
CN(C)c1ccc(C=c2c3ccccc3n3c2cc(-c2ccc(Cl)cc2)[n+]3C)cc1,-73,4,-100,14*
Nc1[nH]c(N=NC(=O)c2ccccc2O)c2ccccc12,-5,4.6*,-5,-10
COc1ccc(C=NNC(=S)NN=Cc2ccc(OC)c(OC)c2)cc1OC,-93,5.7*,-125,1
O=[N+]([O-])c1ccc(/C=N/n2cnc3ccccc32)s1,9,2,5,18*
COC(=O)[C@]12C[C@H](CC(=O)N3CCC(c4ccccc4)CC3)C(=O)N(CCc3ccc(OC)c(OC)c3)C1=C[C@H](C(C)(C)C)O[C@@H]2C,1,0,4,.
O=C(CNc1cccc([N+](=O)[O-])c1)N1CCN(S(=O)(=O)c2ccc(Cl)cc2)CC1,1,2,12*,0
O=C(Nc1ccc(NC(=O)c2cc([N+](=O)[O-])ccc2N2CCOCC2)cc1)c1cccs1,4,4.6*,-9,-5
O=C(CNc1cccc2ccccc12)N/N=C/C=C/c1ccco1,-36,4.6*,-47,-5
COC(=O)c1cc2c(c3c4cc(F)ccc4n(S(=O)(=O)c4ccc(C)cc4)c13)C(=O)N(Cc1ccccc1OC)C2,-13,0,-11,.
CCn1cnc2c([N+](=O)[O-])c(NS(=O)(=O)c3ccc(C)cc3)ccc21,-4,0,4,12*
COc1ccc(C(C(=O)NC2CCCCC2)N(C(=O)c2sc(C)nc2C)c2ccccc2C)cc1 (stereo unspecified),9.9*,1,9,8
COc1ccc(S(=O)(=O)N2CCOCC2)cc1NC(=O)Cc1ccc(F)cc1,0,1,-4,-1
CCN=C1SC(CC(=O)NCCc2ccc(OC)c(OC)c2)C(=O)N1CC (stereo unspecified),-3,0,2,-5
Cc1ccc(NC(=S)N/N=C/c2c(C)[nH]c3ccccc23)cc1,-18,2,-30,-5
Cc1ccc(S(=O)(=O)/N=C2\SC(CC(=O)Nc3ccc(F)cc3)C(=O)N2c2ccccc2)cc1 (stereo unspecified),7,0,11*,1
CC1=C(SCc2ccccc2)C(=O)c2ccccc2C1=O,-2,21*,3,1
CSc1ccc(C(=O)C2CCCN(C(=O)c3ccc4c(c3)no[n+]4[O-])C2)cc1 (stereo unspecified),1,0,6,-3
SMILES,PLC-gamma1 inh,MsrA inhibitor,PLC-beta3 inh,MsrA act
CC(C)C[C@@H](CSc1ccccc1)N1CCN(C)CCC1=O,9.7*,0,7,-3
COc1ccccc1CN1CC(C(=O)N(C)CCOc2ccccc2)CCC1=O (stereo unspecified),-1,0,-5,-1
CCC(C)[C@H](NC(=O)[C@H](Cc1ccccc1)NC(=O)OC(C)(C)C)C(=O)NCc1ccccc1Br (stereo partly specified),7,.,3,.
CCN(CC)C(=O)CC[C@@H]1CC[C@]2(CCCN(C(=O)c3ccccc3)C2)O1,0,.,2,.
O=S(=O)(CC1NCCc2ccccc21)NCc1ccc(F)cc1 (stereo unspecified),2,.,2,.
Cc1ccc(Nc2ccc3nonc3c2[N+](=O)[O-])cc1,2,1,-5,-1
O=C(Nc1cccc2ccccc12)c1ccc(F)cc1,-1,1,0,-4
O=c1c(-c2n[nH]c(=S)o2)cccn1Cc1ccccc1,-302,4.6*,-293,2
CN(C(=O)c1cccc(NC(=O)Cc2cccc(NC(=O)C3CCN(C(=O)C4CC4)CC3)c2)c1)C1CC1,13*,1,10,3
CCCS(=O)(=O)NC(=O)C1(C)CCN(C(=O)c2cc(-c3cccs3)oc2C)C1 (stereo unspecified),-7,-1,-17,-6
CCOCCCNC(=O)/C(C#N)=C/c1ccc(Cl)c([N+](=O)[O-])c1,0,0,2,1
